# Sfp PPTase inh = inhibitors of Bacillus subtilis Sfp phosphopantetheinyl transferase; Q9F4F7; Biochemical Sfp PPTase activity, qHTS; Potency, µM, for inactives: largest response in the series, negative = inhibition, most hits filed as inhibitors; actives 3.5% (n = 310,000); AID 1490;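 also: the enzyme is Sfp with the accession as filed and its product quenches rhodamine fluorescence; potency is read from the fitted curve at half-maximal effect; 0% = enzyme reaction without inhibitor and -100% = no enzyme wells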
#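 Reaction rates are the 30-min fluorescence difference (ex 525, em 598 nm) in wells containing 15 nM Sfp, 5 uM rhodamine-CoA and 12.5 uM BHQ-2-YbbR at pH 7.6 with 10 mM MgCl2.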
# NPSR antag = neuropeptide S receptor (human) antagonism, cAMP | Q6W5P4 | CHO-NPSR cells, cAMP TR-FRET, antagonist mode | Potency, µM (titrated, usually from 38.3 µM), inactives show at the highest dose activity change, negative = inhibition, hits mostly inhibitors | actives 1% (n = 220,000) | AID 1461; also: potency is read from the fitted curve at half-maximal effect; nearly all actives have a fitted effect of over 50% in size
# Target sequence (Q6W5P4 whole entry, looked up): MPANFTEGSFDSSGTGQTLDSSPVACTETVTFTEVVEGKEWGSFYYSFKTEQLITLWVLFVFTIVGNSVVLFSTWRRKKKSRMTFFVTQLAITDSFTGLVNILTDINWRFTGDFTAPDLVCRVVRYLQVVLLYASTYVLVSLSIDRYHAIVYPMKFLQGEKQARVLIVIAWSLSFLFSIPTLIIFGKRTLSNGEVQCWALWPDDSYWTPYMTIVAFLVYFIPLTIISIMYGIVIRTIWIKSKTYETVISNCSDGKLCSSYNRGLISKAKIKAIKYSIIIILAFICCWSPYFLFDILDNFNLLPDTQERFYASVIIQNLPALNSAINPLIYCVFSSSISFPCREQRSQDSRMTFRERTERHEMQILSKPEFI
# GoLoco inh red = inhibitors of human Gai1-RGS12 GoLoco interaction (red fluorophore) | Potency, µM (top dose mostly 61.6 µM), inactives show top-dose activity, negative = inhibition, hits mostly inhibitors | actives 0.44% (n = 230,000) | Gai1:RGS12 GoLoco peptide FP, rhodamine, 10 min | AID 880; active = well fitted inhibition curve with a large enough effect, not every such curve was filed as active; inactive = no such curve, though single readings can be large or run the other way; also: potency is read from the fitted curve at half-maximal effect; nearly all actives have a fitted effect of over 30% in size
# ALDH1A1 inh = blocks purified human ALDH1A1 activity | P00352 | Purified ALDH1A1, NADH fluorescence, propionaldehyde substrate | Potency, µM (doses to about 75.3 µM), without a hit: top-dose activity, negative = inhibition, usual class: inhibitors | actives 7.3% (n = 220,000); active = well fitted inhibition curve with a large enough effect, not every such curve was filed as active; inconclusive = small, poorly fitted or top-dose-only effect, or another doubt; inactive = no such curve, though single readings can be large or run the other way;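 also: potency is read from the fitted curve at half-maximal effect; plate controls were no enzyme wells and a reference inhibitor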
# KDM4E inh = inhibitors of human JMJD2E histone demethylase | B2RXH2 | JMJD2E catalytic domain, FDH-coupled NADH fluorescence (FDH is formaldehyde dehydrogenase) | Potency, µM (highest dose often 57.1 µM), inactives show top-dose activity change, negative = inhibition, hits mostly inhibitors | actives 1.6% (n = 230,000) | AID 2147; active = well fitted inhibition curve with a large enough effect, not every such curve was filed as active; inconclusive = small, poorly fitted or top-dose-only effect, or another doubt; inactive = no such curve, though single readings can be large or run the other way;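 also: potency is read from the fitted curve at half-maximal effect; 0% = wells with enzyme and -100% = buffer wells without enzyme; nearly all actives have a fitted effect of over 50% in size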
# Target sequence (B2RXH2 1-337 limits assumed): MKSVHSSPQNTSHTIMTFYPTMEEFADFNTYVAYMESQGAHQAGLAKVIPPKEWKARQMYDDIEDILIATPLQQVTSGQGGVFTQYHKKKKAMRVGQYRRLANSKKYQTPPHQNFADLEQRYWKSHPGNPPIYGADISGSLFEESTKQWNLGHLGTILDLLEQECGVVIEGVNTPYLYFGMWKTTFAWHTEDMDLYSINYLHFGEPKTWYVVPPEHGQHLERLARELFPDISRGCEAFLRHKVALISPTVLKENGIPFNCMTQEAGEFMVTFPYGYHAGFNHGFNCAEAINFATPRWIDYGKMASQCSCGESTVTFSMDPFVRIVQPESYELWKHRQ
# FBPA coupling cs = counter-screen for Giardia aldolase inhibitors: coupling enzyme system; actives 0.67% (n = 290,000); coupling enzyme system counterscreen, AmpLite Red fluorescence; activity change, negative = inhibition, % at 58.2 µM, hits read low; in the data active = activity change below about -30%
#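 Counterscreen lacking aldolase: glyceraldehyde-3-phosphate coupling-enzyme reagent preincubated 10 min at RT with compound (at 57.5 uM final), then substrate/coupling system with AmpLite Red added; fluorescence read at 525/598 nm after 20 min RT.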
# * = called active by the depositor; ? = inconclusive; nt = no result given; [ ] = remark or other dose. Shown are actives, neighbours in structure and some others; about 8.5% of the full set was active somewhere. Unless noted, calls follow the shape of the dose curve; as a rule, active = well fitted curve in the direction sought with a large enough effect; inconclusive = small, poorly fitted or top-dose-only effect, or another doubt; inactive = no such curve, though single readings can be large; an effect the other way counts as inactive or inconclusive. Unless noted, % is scaled to controls: 0 for no effect and ±100 for the full control effect.
SMILES,Sfp PPTase inh,NPSR antag,GoLoco inh red,ALDH1A1 inh,KDM4E inh,FBPA coupling cs
COCc1c(C(=O)N/N=C/c2c[nH]c3ccccc23)nnn1-c1nonc1N,20%,nt,nt,nt,nt,0
Cc1cccc2cc(C(c3nnnn3CC3CCCO3)N3CCCc4ccccc43)c(=O)[nH]c12 (stereo not drawn),15%,-27%[46.1 µM],0%,1.1µM*,-4%,-1
Cn1c(CO)cnc1SCc1ccc([N+](=O)[O-])cc1,5%,-6%[46.1 µM],8%,28µM*,?,1
Cc1onc(-c2ccccc2Cl)c1C(=O)NC(C)c1ccccc1 (stereo not drawn),6%,nt,nt,nt,nt,1
COc1cccc(Cn2c(=O)c(-c3ccc(F)cc3)nc3cnc(N4CCNCC4)nc32)c1,?,nt,-8%,?,nt,1
Cc1nc(NS(=O)(=O)c2ccccc2)sc1NC(=O)OCCN(C)C,20µM*,2%[46.1 µM],0%,14µM*,-3%,-1
CC(C(=O)O)N1C(=O)/C(=C/C=C/c2ccco2)SC1=S (stereo not drawn),50µM*,-16%[46.1 µM],-7%,-16%,0.89µM*,nt
O=C(Nc1nccs1)c1ccc(-c2ccc([N+](=O)[O-])cc2)o1,25µM*,-23%,18%,22µM*,4%,-1
Cc1ccc[n+](CC(=O)Nc2cc(C(F)(F)F)ccc2Cl)c1,6%,4%[46.1 µM],2%,16%,-3%,2
O=C1/C(=C/c2cccs2)CCC/C1=C\c1cccs1,-8%,nt,nt,nt,nt,nt
Cc1ccc(NC(=O)CN2C(=O)N/C(=C/c3ccccc3OCc3cccc(C(=O)O)c3)C2=O)cc1,89µM*,nt,nt,nt,nt,12
CCN1CCN(c2cc(N3CCN(C(=O)c4ccco4)CC3)c3c4c(onc24)-c2ccccc2C3=O)CC1,50µM*,nt,nt,nt,nt,-30*
CCOC(=O)N1CCC(=NNS(=O)(=O)c2cccc([N+](=O)[O-])c2)CC1,56µM*,-2%[46.1 µM],-23%,10µM*,-1%,1
Clc1ccc(CSc2nnc(-c3ccccn3)n2Cc2ccco2)c(Cl)c1,50µM*,?,1%,?,-4%,-3
CSCC[C@H](NC(=O)OC(C)(C)C)c1nnc(SCC(=O)Nc2ccc(C)cc2C)o1,2%,-7%[46.1 µM],4%,3%,-3%,0
CCc1ccc(C(=O)CSc2nc3cc(S(=O)(=O)N4CCOCC4)ccc3n2CC)cc1,?,-12%,10%,28µM*,4%,-5
CN(CCc1ccccn1)C(=O)CCC1CCCN(C(=O)c2cccc(N(C)C)c2)C1 (stereo not drawn),9%,nt,nt,nt,nt,0
Cc1ccc(-c2ccc(CCC(=O)O)o2)cc1,45µM*,-9%[46.1 µM],-1%,?,?,11
CCCCCCC(=O)Nc1ccc(Br)cn1,12%,-9%,3%,nt,5%,1
O=C(CSc1nnc(COc2ccccc2)n1Cc1ccco1)c1ccc(F)cc1,56µM*,?,111%,?,-2%,-1
CCOC(=O)c1c(-c2ccccc2)csc1NC(=O)C1CCCO1 (stereo not drawn),32µM*,?,2%,?,?,4
CN1CCN(C(c2cccs2)c2nnnn2Cc2ccc(F)cc2)CC1 (stereo not drawn),9%,-21%,5%,?,?,5
Oc1ccc(C(=S)N2CCCCC2)cc1,50µM*,-11%[46.1 µM],8%,22µM*,4%,1
CCOC(=O)c1cnc2c(cnn2C)c1NCCC#N,-3%,2%[46.1 µM],0%,?,-7%,1
CC(=O)N1CCN(c2nnnn2-c2ccccc2)CC1,15%,-5%[46.1 µM],3%,-1%,3%,0
SMILES,Sfp PPTase inh,NPSR antag,GoLoco inh red,ALDH1A1 inh,KDM4E inh,FBPA coupling cs
COCCn1c(SCC(=O)c2ccc3c(c2)OCCO3)nnc1-c1ccoc1C,-13%,-15%[46.1 µM],13%,20µM*,-7%,0
CCOC(=O)C(NC(=O)N(C)C)(Nc1sc(C)c(CC)c1C#N)C(F)(F)F (stereo not drawn),45µM*,11%,-9%,?,-1%,-5
CCCCN1CCCC1C(=O)Nc1c(C)cc(C)cc1C (stereo not drawn),-15%,nt,nt,nt,nt,nt
Cc1ccc(N2CCOCC2)c2c1C(=O)c1ccccc1C2=O,1%,-14%,11%,-4%,-8%,6
Cc1ccc(-c2cc(-c3ccc(F)cc3)c(C#N)c(N)n2)o1,?,-26%,63%,?,-6%,-2
CC1Cc2ccccc2N1C(=S)NC(=O)c1ccco1 (stereo not drawn),40µM*,-21%,17%,22µM*,4%,-7
CCn1c(=O)cc(OCC(=O)N2CCN(c3cccc(C(F)(F)F)c3)CC2)c2ccccc21,-6%,?,1%,11µM*,-6%,0
COC(=O)c1sccc1NC(=O)CN(C)NS(=O)(=O)c1ccc(F)cc1,-1%,-5%[46.1 µM],53%,1µM*,5%,-3
Cc1ccc(C)c(S(=O)(=O)Nc2ccc(C(=O)N3CCCCC3)cc2)c1,16%,nt,nt,nt,nt,nt
Cc1cccc(NC(=S)N(CCN2CCOCC2)Cc2ccccc2F)c1,17%,-24%,4%,-16%,-2%,-4
COc1cc(OC)c2c(-c3ccccc3)cc(=O)oc2c1C(CCN1CCN(c2ccccc2)CC1)c1ccc(N(C)C)cc1 (stereo not drawn),1%,7%,3%,nt,-2%,0
CCCn1c(=O)c2[nH]c(-c3ccc(S(=O)(=O)O)cc3)nc2n(CCC)c1=O,nt,-10%[46.1 µM],5%,?,?,nt
CC(C)(C)n1nnnc1C(c1ccccc1)N1CCc2ccccc2C1 (stereo not drawn),4%,?,7%,-16%,1%,-10
COc1ccccc1CNC(=O)COc1ccc(S(=O)(=O)N2CCOCC2)cc1C,2%,nt,nt,nt,nt,1
CCOc1ccc(CN(C)CC(=O)Nc2ccc(N3CCOCC3)cc2)cc1OC,-3%,10%,-16%,-2%,1%,2
CCCN(CCC)C(=O)SCC,nt,nt,12%,8%,nt,nt
CN1C(=O)C2(Oc3ccccc3C3CC(c4ccccc4)=NN32)c2ccccc21 (stereo not drawn),-14%,?,10%,25µM*,-6%,-7
CCCSc1nc(C)c(-c2csc(C(C#N)=C3CCCC3)n2)cc1C#N,71µM*,-16%[46.1 µM],113%,22µM*,?,-10
CC(C)CC(=O)Nc1cccc(C(=O)Nc2ccccc2C(=O)O)c1,26%,-16%[46.1 µM],-4%,-8%,4%,0
CC12CCC(c3nnc(SCc4ccc(Cl)cc4)nc31)C2(C)C (stereo not drawn),-6%,-36%,-5%,-5%,3%,1
C=CCN1C(=O)c2ccc(C(=O)N(C)CC(=O)Nc3ccccc3Br)cc2C1=O,16%,nt,nt,nt,nt,nt
Nc1nc(Nc2ccccc2)nc2ccccc12,-12%,22%[46.1 µM],1%,14%,-14%,-1
O=c1c(Cl)c(Cl)cnn1Cc1ccccc1Cl,-13%,6.3µM*,8%,7%,-2%,-3

# Assay outcomes from PubChem BioAssay.
